Only some compounds are listed: those with a hit (about 2.6% of all), similar ones and a draw of the others.
Cruzain inh noDet = qHTS Assay for Promiscuous and Specific Inhibitors of Cruzain (without detergent); AID 1476, 2009; purified cruzain, Z-FR-AMC fluorescence, no detergent; Potency, µM, for the others: max response, negative = inhibition, usual class: inhibitors; Cruzipain (Trypanosoma cruzi), P25779; 200,000 compounds, 2.3% hits;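 also: plate controls were enzyme without inhibitor for no effect and buffer without enzyme for full effect; nearly all actives have a fitted effect of over 40% in size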
Target sequence (P25779 123-467 limits assumed): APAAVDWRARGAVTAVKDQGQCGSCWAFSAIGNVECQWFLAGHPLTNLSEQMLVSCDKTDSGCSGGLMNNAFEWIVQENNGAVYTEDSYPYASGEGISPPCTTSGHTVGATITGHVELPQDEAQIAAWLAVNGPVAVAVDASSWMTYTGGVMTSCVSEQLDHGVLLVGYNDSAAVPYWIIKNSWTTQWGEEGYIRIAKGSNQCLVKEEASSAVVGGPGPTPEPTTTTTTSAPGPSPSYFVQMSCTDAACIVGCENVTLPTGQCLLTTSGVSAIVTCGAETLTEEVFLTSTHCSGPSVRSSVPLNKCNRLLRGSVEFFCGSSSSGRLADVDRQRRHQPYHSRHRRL
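Detergent-free condition (0.00005% Triton X-100) in acetate buffer pH 5.5 with DTT. 1.5 nM enzyme and compound were pre-mixed 15 min, then 2 uM Z-FR-AMC substrate added; reaction progress from fluorescence change between first and third reads (60 s).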
Cruzain inh Det = qHTS Assay for Promiscuous and Specific Inhibitors of Cruzain (with detergent) | Cruzipain (Trypanosoma cruzi), P25779 | purified cruzain, Z-FR-AMC fluorescence, 0.01% Triton | Potency, µM, for the others: max response, negative = inhibition, hits mostly inhibitors | 200,000 compounds, 0.43% hits | AID 1478, 2009;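 also: plate controls were neutral wells for no effect and buffer without enzyme for full effect; nearly all actives have a fitted effect of over 40% in size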
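15 min RT preincubation of 1.5 nM cruzain with compound, then 2 uM Z-FR-AMC added; kinetic AMC fluorescence, 60 s delta. Triton X-100 0.01%, pH 5.5.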
An asterisk follows results filed as active; ? = inconclusive; ! = not active in a repeat. Calls follow the shape of the dose curve; as a rule, active = well fitted curve in the direction sought with a large enough effect; inconclusive = small, poorly fitted or top-dose-only effect, or another doubt; inactive = no such curve, though single readings can be large; an effect the other way counts as inactive or inconclusive. Potency is read from the fitted curve at half-maximal effect.

SMILES	Cruzain inh noDet	Cruzain inh Det
N#Cc1nc(-c2ccco2)oc1N1CCN(c2cccc(Cl)c2)CC1	?	-22%
O=c1[nH]c2[nH]c(=S)[nH]c(=S)c2[nH]1	3%	2%
O=C(O)c1sc2cc(C(F)(F)F)cnc2c1-c1ccccc1	16µM*	?
COc1ccc(N(CC(=O)Nc2cc(OC)cc(OC)c2)S(=O)(=O)c2c(C)noc2C)cc1	4%	-5%
CCOC(=O)c1c(NC(=O)C2=C(C)NC(=S)NC2c2ccc(CC)cc2)sc(C)c1C (stereo not drawn)	10µM*	-5%
Cc1cc(OCc2ccc(C(=O)n3cccn3)o2)ccc1Cl	?	7.9µM*
Cc1cccc(NC(=O)CSc2nnc([C@@H](N)Cc3c[nH]c4ccccc34)o2)c1C	13µM*	13µM*
COc1ccc(NC(=O)C(=O)NCCc2sc(-c3ccc(Cl)cc3)nc2C)cc1	-3%	0%
CC(=O)c1c(C)[nH]c(C(=O)OCC(=O)Nc2cc(S(=O)(=O)N3CCCC3)ccc2Cl)c1C	-2%	-5%
Cc1ccccc1Nc1oc(-c2ccccc2)nc1-c1cccc2ccccc12	-19%	-2%
C[N+](C)(C)CCC(=O)c1cccc2ccccc12	10µM*	14µM*
O=C(Nc1ccccc1)Nc1nnc(CSCc2ccccc2Cl)s1	?	-3%
Cc1cc2oc(=O)cc(CN3CCN(C/C=C/c4ccccc4)CC3)c2cc1O	-21%	-1%
CC1=C(C(=O)Nc2ccccc2)C(c2cccs2)n2nc(SCc3ccccc3)nc2N1 (stereo not drawn)	?	-1%
O=C(CSc1nc2c([nH]c3ccccc32)c(=O)n1-c1cccc(Cl)c1)NCC1CCCO1 (stereo not drawn)	-3%	3%
CCOc1ccc(-n2c(SCC(=O)Nc3ccc(OC)cc3)nc3c(c2=O)SCC3)cc1	-5%	-1%
COCCCN(C(C)=O)c1nc(-c2ccccc2)cs1	10%	-3%
CCCCCSc1nnc2c(n1)[nH]c1c(C)cccc12	?	-1%
Cc1c(C(=O)NCC2COc3ccccc3O2)oc2ccc(S(=O)(=O)N3CC(C)CC(C)C3)cc12 (stereo not drawn)	20µM*	2%
CCCOc1ccc(/C=C/C(=O)Nc2ccc([N+](=O)[O-])cc2)cc1	-27%	-11%
CN(C)Cc1c(O)c(Cl)cc2c3c(c(=O)oc12)CCCC3	13µM*	?
COc1ccc(CC(=O)NCc2ccc3c(c2)CCN3C(=O)c2ccc(C)cc2)cc1OC	?	5%
N#Cc1c(-c2ccccc2)nc2n(-c3ccccc3)nc(C(=O)Nc3ccccc3)n2c1=O	10µM*	2%
Cc1ccccc1NC(=O)COC(=O)c1ccc(CSc2ccc(Cl)cc2)cc1	10µM*	3%
CCCCOc1ccc(CNC(=O)Cn2ncn3c(cc4cc(F)ccc43)c2=O)cc1	-8%	1%
SMILES	Cruzain inh noDet	Cruzain inh Det
Cc1cc(C)nc(NC(=O)CSc2nc3cc(Cl)ccc3s2)n1	6%	-3%
COc1ccc(CCNC(=O)C(C)n2c(=O)cc(C(F)(F)F)c3c(C)nn(C)c32)cc1OC (stereo not drawn)	?	1%
Cc1ccc2nc(NC(=O)c3ccc(Cl)s3)sc2c1	13µM*	1%
COc1cccc(-n2c(SCC(=O)Nc3cccc(Cl)c3)nc3c(oc4ccccc43)c2=O)c1	13µM*	-3%
Cc1cccc(NC(=O)c2ccc(-c3ccccc3)s2)c1	-22%	-10%
Oc1csc(Cc2nc(-c3ccc(-c4ccccc4)cc3)cs2)n1	10µM*	3%
CCN(CC)S(=O)(=O)c1ccc(C(=O)NCCSc2c[nH]c3ccccc23)cc1	10%	-4%
CCN(CC)Cc1c(O)c(Cl)cc2c3c(c(=O)oc12)CCCC3	-22%	?
CCCc1ccc(C2Sc3ccccc3NC3=C2C(=O)c2ccccc23)cc1 (stereo not drawn)	7.9µM*	-3%
CC(=O)OCc1nc2ccccc2s1	-7%	2%
Cc1ccc(CNC(=O)CSc2ncc3c(n2)-c2cc(Cl)ccc2N(C)S3(=O)=O)cc1	0%	3%
S=C(Nc1ccc(OCc2ccccc2)cc1)Nc1cccc(Cl)c1Cl	?	-5%
O=C(/C=C/c1cccc([N+](=O)[O-])c1)c1ccccc1	4%	-1%
CCCOc1ccc(-c2c(C(=O)N/N=C/c3ccc(OCC)cc3)nnn2-c2nonc2N)cc1	10µM*	-15%
COCCCn1c(-c2ccco2)nc2ccccc2c1=O	4%	-1%
COc1ccccc1N1Cc2ccccc2C1	16µM*	-4%
CCN(CC)c1ccc2cc(-c3nc(-c4ccccc4)no3)c(=O)oc2c1	-5%	1%
O=C(CNC(=O)c1ccccc1)NCC(=O)OCC(=O)c1ccc(F)cc1	-8%	-5%
CCOC(=O)c1c(NC(=O)c2cc3n(n2)C(C(F)(F)F)CC(c2ccccc2)N3)sc(C)c1C (stereo not drawn)	16µM*	-2%
CCc1cccc(NC(=O)Cn2c(C(=O)OC)cc3sc(Cl)cc32)c1	11%	0%
O=C(Cn1nnc(-c2ccccc2Cl)n1)Nc1ccc(Br)cc1	-11%	-8%
O=C(Nc1ccccc1C(=O)OCc1cc(=O)n2nc(C3CC3)sc2n1)c1ccc(Cl)cc1	7%	1%
O=C(Nc1nnc(CSCc2ccc(F)cc2)s1)c1ccc([N+](=O)[O-])cc1	25µM*	-4%
COC(=O)CSc1nnc([C@H](Cc2ccccc2)NC(=O)OC(C)(C)C)o1	4%	0%
COc1cccc(NC(=O)/C(C#N)=C/c2c(C)n(Cc3ccc(Cl)cc3)c3ccccc23)c1	6.3µM*	-2%
SMILES	Cruzain inh noDet	Cruzain inh Det
CCOC(=O)C1=C(CP(=O)(c2ccccc2)c2ccccc2)NC(=O)NC1c1ccc(OC)cc1 (stereo not drawn)	-1%	-3%
CCSc1nc2sc3c(c2c(=O)n1-c1ccc(C)cc1)CCCC3	-4%	-1%
COC(=O)c1cc(=O)n(CCc2ccc(OC)cc2)c(=Nc2ccc(F)c(Cl)c2)s1	-20%	0%
CCOC(=O)c1sc(NC(=O)C(C)Oc2ccc(OC)cc2)c(C(=O)OCC)c1C (stereo not drawn)	7%	1%
Cc1ccc(-c2nnc(Nc3ccc(O)cc3)c3ccccc23)cc1S(=O)(=O)NC(C)(C)CO	-13%	-17%
O=C(Nc1ccc(-c2nc3ccccc3s2)c(OC(=O)c2ccccc2)c1)c1ccccc1	25µM*	-6%
COc1ccc(-c2cn3nc(N4CCCC(C(=O)Nc5cccc(OC)c5)C4)sc3n2)cc1 (stereo not drawn)	-28%	-5%
CCCCC(=O)Nc1ccccc1C(=O)OCc1cc(=O)n2nc(C3CCCCC3)sc2n1	-3%	-5%
COc1ccc(OCC(=O)NC(Cc2c[nH]c3ccccc23)C(=O)O)cc1 (stereo not drawn)	-17%	-6%
Cc1ccc2ncnc(NCCCN3CCOCC3)c2c1	8%	-1%
Cc1nccc2c1[nH]c1ccccc12	40µM*!	?
CCc1c(C)c2cc(Cl)c(O)c(CN3CCCCC3)c2oc1=O	?	32µM*

Screening data as filed in PubChem BioAssay.
